Among all 5,500 compounds or so, about 2,000 (36%) were called active. About 18% were inconclusive and are not listed. Cut-off read from the data, not from the text of the source: active = normalized growth mostly below about 0.91 (no sharp cut-off); inconclusive = no clear call, values can overlap the other calls; inactive = mostly above about 0.92. Some of the results follow.
Assay: chemical genetic growth profiling, strain panel (AID 1159580);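 note: tested at 20 µM; growth read once vehicle control cultures reached saturation at 30 °C; 1 = growth at the plate median or of vehicle wells; lower values mean less growth of the strain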
Details: growth OD

Measured: normalized growth

Cc1cc(O)c(C=O)c2c1C(=O)Oc1c(COC(=O)/C=C/C(=O)O)c(O)c(C(=O)O)c(C)c1O2
active: S. cerevisiae deletion strains, locus YLL001W, strain dnm1, hits give low values 0.888 | S. cerevisiae deletion strains, locus YLR357W, strain rsc2, hits give low values 0.841 | S. cerevisiae deletion strains, locus YMR058W, strain fet3, hits give low values 0.311 | S. cerevisiae deletion strains, locus YNL209W, strain ssb2, hits give low values 0.804 | S. cerevisiae deletion strains, locus YOR106W, strain vam3, hits give low values 0.709 | S. cerevisiae deletion strains, locus YOR270C, strain vph1, hits give low values 0.503 | S. cerevisiae deletion strains, locus YPL051W, strain arl3, hits give low values 0.831 | S. cerevisiae strains, strain wild type, hits give low values 0.874
inactive: S. cerevisiae deletion strains, locus YJR043C, strain POL32, hits give low values 0.954 | S. cerevisiae deletion strains, locus YJR066W, strain TOR1, hits give low values 0.931 | S. cerevisiae deletion strains, locus YJR075W, strain HOC1, hits give low values 0.962 | S. cerevisiae deletion strains, locus YKL009W, strain mrt4, hits give low values 0.974 | S. cerevisiae deletion strains, locus YKL068W, hits give low values 0.993 | S. cerevisiae deletion strains, locus YKL085W, strain MDH1 (second series), hits give low values 0.991 | S. cerevisiae deletion strains, locus YKL085W, strain MDH1, hits give low values 0.991 | S. cerevisiae deletion strains, locus YKL160W, strain elf1, hits give low values 0.992 | S. cerevisiae deletion strains, locus YKR001C, strain vps1, hits give low values 0.921 | S. cerevisiae deletion strains, locus YKR026C, strain gcn3, hits give low values 0.985 | S. cerevisiae deletion strains, locus YKR091W, strain srl3, hits give low values 1.01 | S. cerevisiae deletion strains, locus YLL026W, hits give low values 1.01 | S. cerevisiae deletion strains, locus YLL041C, strain sdh2, hits give low values 1 | S. cerevisiae deletion strains, locus YLR027C, strain aat2, hits give low values 0.982 | S. cerevisiae deletion strains, locus YLR039C, strain RIC1, hits give low values 0.933 | S. cerevisiae deletion strains, locus YLR058C, strain SHM2, hits give low values 0.937 | S. cerevisiae deletion strains, locus YLR102C, strain apc9, hits give low values 0.991 | S. cerevisiae deletion strains, locus YLR113W, strain HOG1, hits give low values 0.984 | S. cerevisiae deletion strains, locus YLR221C, strain rsa3, hits give low values 0.946 | S. cerevisiae deletion strains, locus YLR258W, strain gsy2, hits give low values 0.987 | S. cerevisiae deletion strains, locus YLR262C, strain YPT6 (second series), hits give low values 0.877 | S. cerevisiae deletion strains, locus YLR262C, strain YPT6, hits give low values 0.936 | S. cerevisiae deletion strains, locus YLR268W, strain sec22, hits give low values 0.924 | S. cerevisiae deletion strains, locus YLR320W, strain mms22, hits give low values 0.959 | S. cerevisiae deletion strains, locus YLR330W, strain CHS5, hits give low values 0.971 | S. cerevisiae deletion strains, locus YLR342W, strain FKS1 (second series), hits give low values 0.98 | S. cerevisiae deletion strains, locus YLR342W, strain FKS1, hits give low values 0.968 | S. cerevisiae deletion strains, locus YLR370C, strain arc18, hits give low values 0.967 | S. cerevisiae deletion strains, locus YLR371W, strain rom2, hits give low values 0.943 | S. cerevisiae deletion strains, locus YLR384C, strain iki3, hits give low values 0.996 | S. cerevisiae deletion strains, locus YLR418C, strain cdc73, hits give low values 0.883 | S. cerevisiae deletion strains, locus YML016C, strain PPZ1, hits give low values 0.957 | S. cerevisiae deletion strains, locus YML032C, strain rad52, hits give low values 1.01 | S. cerevisiae deletion strains, locus YML120C, strain ndi1, hits give low values 1 | S. cerevisiae deletion strains, locus YML124C, strain tub3, hits give low values 0.996 | S. cerevisiae deletion strains, locus YMR078C, strain ctf18, hits give low values 0.986 | S. cerevisiae deletion strains, locus YMR125W, strain sto1, hits give low values 1.08 | S. cerevisiae deletion strains, locus YMR129W, hits give low values 1.01 | S. cerevisiae deletion strains, locus YMR205C, strain PFK2, hits give low values 0.998 | S. cerevisiae deletion strains, locus YMR223W, strain ubp8, hits give low values 0.961 | S. cerevisiae deletion strains, locus YMR231W, strain pep5, hits give low values 0.94 | S. cerevisiae deletion strains, locus YMR307W, strain GAS1, hits give low values 0.72 | S. cerevisiae deletion strains, locus YNL067W, strain RPL9B, hits give low values 0.92 | S. cerevisiae deletion strains, locus YNL071W, strain lat1, hits give low values 1 | S. cerevisiae deletion strains, locus YNL183C, strain NPR1, hits give low values 0.931 | S. cerevisiae deletion strains, locus YNL233W, strain BNI4, hits give low values 0.967 | S. cerevisiae deletion strains, locus YNL248C, strain rpa49, hits give low values 1.01 | S. cerevisiae deletion strains, locus YNL250W, strain rad50, hits give low values 0.956 | S. cerevisiae deletion strains, locus YNL271C, strain bni1, hits give low values 0.954 | S. cerevisiae deletion strains, locus YNL298W, strain CLA4, hits give low values 0.966 | S. cerevisiae deletion strains, locus YNL307C, strain MCK1, hits give low values 0.98 | S. cerevisiae deletion strains, locus YNL322C, strain KRE1 (second series), hits give low values 1.04 | S. cerevisiae deletion strains, locus YNR049C, strain mso1, hits give low values 0.995 | S. cerevisiae deletion strains, locus YNR052C, strain pop2, hits give low values 0.963 | S. cerevisiae deletion strains, locus YOL012C, strain htz1 0.751 | S. cerevisiae deletion strains, locus YOL147C, strain pex11, hits give low values 0.994 | S. cerevisiae deletion strains, locus YOR001W, strain rrp6, hits give low values 0.961 | S. cerevisiae deletion strains, locus YOR061W, strain CKA2, hits give low values 0.95 | S. cerevisiae deletion strains, locus YOR069W, strain VPS5, hits give low values 0.976 | S. cerevisiae deletion strains, locus YOR070C, strain gyp1, hits give low values 0.988 | S. cerevisiae deletion strains, locus YOR080W, strain dia2, hits give low values 1.02 | S. cerevisiae deletion strains, locus YOR083W, strain WHI5, hits give low values 0.937 | S. cerevisiae deletion strains, locus YOR136W, strain idh2, hits give low values 0.988 | S. cerevisiae deletion strains, locus YOR144C, strain elg1, hits give low values 0.993 | S. cerevisiae deletion strains, locus YOR184W, strain ser1, hits give low values 0.946 | S. cerevisiae deletion strains, locus YOR231W, strain MKK1, hits give low values 0.953 | S. cerevisiae deletion strains, locus YOR265W, strain rbl2, hits give low values 0.964 | S. cerevisiae deletion strains, locus YOR290C, strain snf2, hits give low values 0.869 | S. cerevisiae deletion strains, locus YOR316C, strain cot1, hits give low values 0.989 | S. cerevisiae deletion strains, locus YPL078C, strain atp4, hits give low values 0.925 | S. cerevisiae deletion strains, locus YPL106C, strain sse1, hits give low values 0.942 | S. cerevisiae deletion strains, locus YPL240C, strain hsp82, hits give low values 1.01 | S. cerevisiae deletion strains, locus YPL256C, strain CLN2, hits give low values 1.01 | S. cerevisiae deletion strains, locus YPR119W, strain clb2, hits give low values 0.991 | S. cerevisiae deletion strains, locus YPR141C, strain kar3, hits give low values 0.96 | S. cerevisiae deletion strains, locus YPR163C, strain tif3, hits give low values 0.987 | S. cerevisiae deletion strains, locus YPR167C, strain met16, hits give low values 0.998 | S. cerevisiae deletion strains, strain wtn01, hits give low values 0.945

— PubChem BioAssay AID1159580 (chemical genetic matrix, 2015)
